Measurements taken from PubChem BioAssay AID1159580 (chemical genetic matrix, 2015).
Hit rate of the full screen: of about 5,500 compounds, about 2,000 (36%) were called active. Inconclusive results (about 18%) are left out. Rule as the data show it: active = normalized growth mostly below about 0.91 (no sharp cut-off); inconclusive = no clear call, values can overlap the other calls; inactive = mostly above about 0.92. The list shows a part of the results.

Assay: chemical genetic growth profiling, strain panel (AID 1159580);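 also: tested at 20 µM; growth read once vehicle control cultures reached saturation at 30 °C; 1 = growth at the plate median or of vehicle wells; lower values mean less growth of the strain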
Details: growth OD

Measured: normalized growth

Clc1cccc(-c2csc(Nc3cccnc3)n2)c1
inactive: S. cerevisiae deletion strains, locus YAL013W, strain DEP1, active compounds read low 0.935 | S. cerevisiae deletion strains, locus YBR229C, strain ROT2, active compounds read low 0.998 | S. cerevisiae deletion strains, locus YCL061C, strain MRC1, active compounds read low 0.957 | S. cerevisiae deletion strains, locus YDL101C, strain DUN1, active compounds read low 1.04 | S. cerevisiae deletion strains, locus YDL134C, strain PPH21, active compounds read low 0.997 | S. cerevisiae deletion strains, locus YDR150W, strain NUM1, active compounds read low 0.954 | S. cerevisiae deletion strains, locus YEL061C, strain CIN8, active compounds read low 0.993 | S. cerevisiae deletion strains, locus YGR078C, strain PAC10, active compounds read low 0.979 | S. cerevisiae deletion strains, locus YGR229C, strain SMI1, active compounds read low 1 | S. cerevisiae deletion strains, locus YHR030C, strain SLT2, active compounds read low 0.729 | S. cerevisiae deletion strains, locus YHR087W, strain rtc3, active compounds read low 0.974 | S. cerevisiae deletion strains, locus YJL187C, strain SWE1, active compounds read low 0.957 | S. cerevisiae deletion strains, locus YJR043C, strain POL32, active compounds read low 0.921 | S. cerevisiae deletion strains, locus YJR075W, strain HOC1, active compounds read low 0.978 | S. cerevisiae deletion strains, locus YLR039C, strain RIC1, active compounds read low 0.951 | S. cerevisiae deletion strains, locus YLR058C, strain SHM2 (second series), active compounds read low 0.99 | S. cerevisiae deletion strains, locus YLR085C, strain ARP6, active compounds read low 0.839 | S. cerevisiae deletion strains, locus YLR262C, strain YPT6, active compounds read low 1 | S. cerevisiae deletion strains, locus YML094W, strain GIM5, active compounds read low 0.971 | S. cerevisiae deletion strains, locus YMR219W, strain ESC1, active compounds read low 0.992 | S. cerevisiae deletion strains, locus YMR263W, strain SAP30, active compounds read low 0.914 | S. cerevisiae deletion strains, locus YNL153C, strain GIM3, active compounds read low 0.971 | S. cerevisiae deletion strains, locus YNL298W, strain CLA4 (second series), active compounds read low 0.881 | S. cerevisiae deletion strains, locus YNL322C, strain KRE1, active compounds read low 1 | S. cerevisiae deletion strains, locus YNR030W, strain Alg12, active compounds read low 0.968 | S. cerevisiae deletion strains, locus YOL006C, strain TOP1, active compounds read low 0.979 | S. cerevisiae deletion strains, locus YPL055C, strain LGE1, active compounds read low 0.839 | S. cerevisiae deletion strains, locus YPL241C, strain CIN2, active compounds read low 0.915 | S. cerevisiae deletion strains, locus YPR135W, strain CTF4, active compounds read low 0.884 | S. cerevisiae strains, strain wild type, active compounds read low 0.997
